Lassa entry inh – qHTS for Inhibitors of binding or entry into cells for Lassa Virus. Potency, µM (doses to about 37.9 µM), for inactives: top-dose activity change, negative = inhibition, most hits filed as inhibitors. Lassa virus pseudotype entry inhibition, cell reporter. AID 540256, 2011. 300,000 compounds, 1.2% hits; calls by dose curve; tested in HEK293 cells; note: potency is the fitted concentration of half-maximal effect; % is set by controls: 0 for no effect and ±100 for the full control effect; nearly all actives have a fitted effect of over 50% in size
Marburg entry inh – qHTS for inhibitors of binding or entry into cells for Marburg Virus. Marburg virus pseudotyped entry inhibition, cell reporter. Potency, µM (highest dose often 37.8 µM), inactives show at the top dose activity change, negative = inhibition, most hits filed as inhibitors. 300,000 compounds, 1.8% hits. AID 540276, 2011; calls by dose curve; tested in HEK293 cells; note: potency is the fitted concentration of half-maximal effect; % is set by controls: 0 for no effect and ±100 for the full control effect
HCMV inh – qHTS Assay for inhibitors of the human cytomegalovirus (HCMV); 410,000 compounds, 4.5% hits; HFF cells, HCMV-luciferase reporter, 72 h; hits give low values; activity change, negative = inhibition, % at 57.5 µM; in the data active = activity change below about -60%; inconclusive = no clear call, values can overlap the other calls; inactive = above about -39%; note: % is set by controls: 0 for no effect and ±100 for the full control effect
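HFF cells seeded 16 h at 37C, treated with compounds, infected with luciferase-reporter HCMV at MOI 1 PFU/cell; luciferase read at 72 h post infection, normalized to buffer-only and Salinomycin controls.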
HCV inhibitor – qHTS Assay for Inhibitors of Hepatitis C Virus (HCV) | Huh7.5.1 HCVcc-Cre infection, luciferase reporter, 44 h | Potency, µM (doses to about 41.8 µM), inactives show top-dose activity change, negative = inhibition, usual class: inhibitors | 340,000 compounds, 3.4% hits | AID 651820, 2012; active = well fitted inhibition curve with a large enough effect; inconclusive = small, poorly fitted or top-dose-only effect, or another doubt; inactive = no such curve, though single readings can be large or run the other way; note: potency is the fitted concentration of half-maximal effect; % is set by controls: 0 for no effect and ±100 for the full control effect
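Cells seeded at 1,000/well and cultured 4 h, then compounds added followed by HCVcc-Cre virus (~0.5 moi). After 44 h further culture, luciferase substrate was added, plates held 15 min at room temperature, and luminescence read for 15 sec.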
FMDV inh – High Throughput Screening for Foot and Mouth Disease Virus Antivirals. 410,000 compounds, 1.2% hits. Potency, µM (top dose mostly 57.9 µM), without a hit: at the highest dose activity change, negative = inhibition, usual class: inhibitors. FMDV antiviral cell-based qHTS; calls by dose curve; tested in HEK293T cells; note: read-out not given here; potency is the fitted concentration of half-maximal effect; % is set by controls: 0 for no effect and ±100 for the full control effect; nearly all actives have a fitted effect of over 45% in size
SARS PLpro yeast – qHTS of Yeast-based Assay for SARS-CoV PLP | Potency, µM (top dose mostly 32.9 µM), for inactives: top-dose activity, positive = growth rescue, most hits filed as activators | S. cerevisiae expressing SARS-CoV PLpro, growth rescue | 330,000 compounds, 0.19% hits | AID 485353, 2010; calls by dose curve; note: potency is the fitted concentration of half-maximal effect; 0% is about no effect; nearly all actives have a fitted effect of over 55% in size
The depositor's hits bear a star; ? = inconclusive; · = no result given; + = active, no number; [ ] = another dose, or the depositor's remark. An excerpt weighted towards active compounds, which were near 8% of everything screened.

SMILES | Lassa entry inh | Marburg entry inh | HCMV inh | HCV inhibitor | FMDV inh | SARS PLpro yeast
CC(C(=O)NC1C=CS(=O)(=O)C1)N1C(=O)/C(=C/c2cccc(Cl)c2)SC1=S (stereo not given) | · | · | -65.0* | 4.5% | 2.1% | 0.1%
O=c1c(CCc2ccccc2)nc2cnc(N3CCNCC3)nc2n1CCc1ccccc1 | · | · | · | · | -6.8% | ·
C=CCOc1c(Cl)cc(C2NC(=O)NC(C)=C2C(=O)OC)cc1Cl (stereo not given) | -26.5% | -8.6% | -19.5 | 11.2µM* | · | -0.5%
Cc1c(C)n(Cc2ccccc2)c2ncnc(Cl)c12 | · | · | -88.3* | ? | ? | -2.1%
CCCC(=O)NCCc1cc2c(C)ccc(C)c2[nH]c1=O | 11.8% | -19.1% | ? | -0.5% | -13.1% | -5.8%
COc1cccc(Nc2nnc(-c3cc4ccc(O)cc4oc3=O)s2)c1 | 23.1%[46.1 µM] | · | 16.0 | · | 1.9% | ·
Cc1ccc(CCNc2ncnc(Cl)c2N)cc1 | -21.1%[46.1 µM] | ? | -83.9* | 1µM* | -0.4% | ·
O=C(O)c1sc2cc(C(F)(F)F)cnc2c1-c1ccccc1 | 0.9% | 0.5% | -8.3 | 18.3% | 1.7% | 7.7%
COc1c(C)cc(C(=O)C2CCCN(Cc3cccc(O)c3)C2)cc1C (stereo not given) | · | · | 14.7 | 12.6µM* | 0.0% | ?
COc1ccc(C2c3c(ncn(CCN4CCOCC4)c3=N)Oc3ccc4ccccc4c32)cc1OC (stereo not given) | ? | 10.3µM* | -11.1 | ? | ? | -7.3%
CCC1CN(CCNC(=O)c2cccc3nccnc23)Cc2cc(OC)ccc2O1 (stereo not given) | · | · | · | · | -11.4% | ·
C#Cc1ccc(CN2CCC(C(=O)Nc3ccc(Oc4ccccc4)nc3)CC2)cc1 | · | · | + | 4.47µM* | ? | 17.6%
O=[N+]([O-])c1cc(Cl)cc(C2=NCCN2)c1 | ? | ? | 19.9 | 8.91µM* | 3.9% | 9.3%
COC(=O)Nc1nc2ccc(C(=O)c3ccccc3)cc2[nH]1 | · | · | · | · | 29.2% | ·
O=C(CSc1nc2c([nH]c3ccccc32)c(=O)n1-c1ccccc1F)Nc1cccc(C(F)(F)F)c1 | ? | · | -62.4* | · | ? | ·
Cc1ccccc1N=Nc1c(C)[nH]n(C(N)=S)c1=O | 18.0% | -1.1% | -35.8 | 24.7% | 9.9% | 3.7%
CCC(Cc1ccccc1)NS(=O)(=O)c1ccc2c(c1)NC(=O)C(C)S2 (stereo not given) | · | · | -86.4* | ? | -16.0% | 5.2%
COc1cc(C(C)=O)ccc1OCC(=O)Nc1ccccc1N1CCCCC1 | ? | ? | -37.5 | ? | ? | -22.5%
COc1cc(/C=N/NC(=O)CC2(C)OCCCO2)ccc1OCc1ccccc1 | 8.1% | 33.0% | ? | ? | 6.8% | -8.4%
CCN(Cc1ccccc1)c1ccc(/C=C(\C#N)c2ccccn2)cc1 | 17.7% | -18.2% | 47.9 | -4.3% | 48.3% | 8.3%
COc1cc(OC)c(C(=O)/C=C/c2ccc(OCc3ccccc3)c(OC)c2)c(OC)c1 | ? | 11.2µM* | ? | ? | ? | -3.7%
Cc1cccc(C(=O)Nc2ccc(N3CCN(c4ccc(C(F)(F)F)cn4)CC3)nc2)c1 | 2.3% | 6.1% | -31.7 | 16.0% | -15.4% | -0.8%
CN(C)c1nc(NCc2ccccc2)nc(SCC(=O)Nc2ccc(Cl)c(Cl)c2)n1 | -20.8% | 11.6µM* | -9.2 | ? | ? | -6.3%
Cc1oc2ncn(CC(C)C)c(=O)c2c1C(=O)NC(C)c1ccccc1 (stereo not given) | ? | · | -0.8 | · | -13.5% | ·
NS(=O)(=O)c1ccc(NCc2ccccc2OCc2ccccc2F)cc1 | 2.9% | ? | ? | ? | · | -1.7%
SMILES | Lassa entry inh | Marburg entry inh | HCMV inh | HCV inhibitor | FMDV inh | SARS PLpro yeast
Cc1ccc(OCC(=O)N2N=C(C(F)(F)F)CC2(O)C(C)(C)C)cc1C (stereo not given) | ? | ? | -90.8* | -24.5% | ? | -23.2%
COc1ccc(-c2[nH]ncc2N=Nc2cc(C)cc(C)c2)cc1 | ? | ? | 10.3 | 2.24µM* | -13.9% | -3.2%
COC(=O)c1scc(-c2ccc(C)cc2)c1S(=O)(=O)N1CCN(c2cccc(OC)c2)CC1 | ? | · | -20.0 | · | 0.0% | ·
N#Cc1cc2c(nc1SCC(=O)Nc1ccc(Cl)cc1)C1CCN2CC1 | -8.4% | 0.0% | -90.8* | 2.82µM* | -15.9% | ?
CCOC(=O)[C@]12Cc3ccccc3[C@H]1N(Cc1ccccc1)C(=O)c1ccccc12 | · | · | -5.4 | 19.7% | -1.0% | ·
Cc1nc(-c2cccc(S(=O)(=O)N3CCCCC3)c2)cs1 | -26.0% | ? | -39.9 | 0.4% | 3.8% | -2.5%
CCCNC(=O)Cn1c(=O)c2cccn2c2cccnc21 | 6.5%[46.1 µM] | · | -80.6* | · | -1.2% | ·
Cc1nn(Cc2ccccc2Cl)c(C)c1NC(=O)c1cc(-c2ccc(F)cc2)on1 | -8.5% | ? | 2.2 | 3.55µM* | -13.6% | -2.6%
Cc1ccc(NC(=O)N2CCN(c3ccc(Cl)c(Cl)c3)CC2)cc1 | 29.5%[46.1 µM] | ? | -62.3* | · | ? | ·
O=C1c2ccccc2NC(c2ccc(-c3ccccc3F)o2)N1O (stereo not given) | · | · | -26.5 | · | 14.0% | -0.5%
Cc1ccc(CNC(=O)c2cc(Sc3ccc(F)cc3F)nc3ccccc23)cc1 | ? | · | -66.2* | · | -13.2% | ·
CCC(=O)N1[C@@H]2c3ccc(C4=CCCCC4)c(=O)n3C[C@H]1[C@H](CO)[C@H]2C(=O)N[C@@H](C)c1ccccc1 | · | · | -8.6 | · | · | ·
COc1ccc(-c2c[n+]3c(n2-c2c(C)n(C)n(-c4ccccc4)c2=O)CCCCC3)cc1 | -8.7% | ? | 1.5 | 15.8% | 27.3% | -1.7%
O=C1C(=O)c2c(C(=O)c3ccccc3)coc2-c2ccccc21 | ? | ? | -92.8* | 11.2µM* | -1.5% | -35.2%
Cc1ccc(SSc2cc(C)ccc2N)c(N)c1 | · | · | -80.8* | ? | 13.5% | 1.3%
O=C(CSC1=Nc2ccccc2N=C(c2ccc(F)cc2)C1)NCc1ccc(Cl)cc1 | 7.4%[46.1 µM] | · | -24.8 | · | -5.8% | ·
NC(=S)N/N=C1\CC(c2ccc3c(c2)OCCCO3)Oc2ccc(F)cc21 (stereo not given) | ? | ? | -14.2 | 8.91µM* | ? | 1.0%
COc1ccc(OC)c(-c2cc(C3CCN(c4cc(Cl)nc(N)n4)CC3)[nH]n2)c1 | ? | ? | -88.5* | ? | 17.8µM* | -11.0%
CCOC(=O)CN1C(=O)[C@]2(OCCC=C[C@@H]2C)c2ccccc21 | · | 1.2%[14.2 µM] | · | · | · | ·
CCN(C(=O)c1cc2c(=O)oc3ccccc3c2s1)c1ccccc1F | 3.5%[46.1 µM] | · | -2.0 | · | -8.4% | ·
CSc1ccccc1C(=O)N1CCN(c2cccc(Cl)c2)CC1 | 5.62µM* | ? | 47.8 | ? | -18.3% | -0.8%

Compound activity from PubChem BioAssay.
